Only some compounds are listed: those with a hit (about 9.2% of all), similar ones and a draw of the others.
HTT ATP protect – protects HTT-Q103 PC12 cells, measured by ATP | actives 0.14% (n = 230,000) | AID 1471 | Potency, µM (doses to about 56.4 µM), for inactives: cytoprotection (ATP increase), hits mostly activators | PC12 HTT-Q103 induced, cytoprotection, ATP luminescence, 40 h; active means well fitted curve in the direction sought with a large enough effect; inconclusive means small, poorly fitted or top-dose-only effect, or another doubt; inactive means no such curve, though single readings can be large; an effect the other way counts as inactive or inconclusive; further: % of control where 0% means no effect; nearly all actives have a fitted effect of over 45% in size
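Huntington model: PC12 line, ecdysone-inducible HTTQ103 exon1–GFP, tebufenozide 100 nM. Test articles in a dose series. Endpoint luminescence from cellular ATP.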
ALDH1A1 block – blocks purified human ALDH1A1 activity; actives 7.3% (n = 220,000); Potency, µM (series often up to 75.3 µM), without a hit: at the highest dose activity, negative = inhibition, actives largely listed as inhibitors; Purified ALDH1A1, NADH fluorescence, propionaldehyde substrate;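 further: plate controls were no enzyme wells and a reference inhibitor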
Target sequence (P00352 whole entry, looked up): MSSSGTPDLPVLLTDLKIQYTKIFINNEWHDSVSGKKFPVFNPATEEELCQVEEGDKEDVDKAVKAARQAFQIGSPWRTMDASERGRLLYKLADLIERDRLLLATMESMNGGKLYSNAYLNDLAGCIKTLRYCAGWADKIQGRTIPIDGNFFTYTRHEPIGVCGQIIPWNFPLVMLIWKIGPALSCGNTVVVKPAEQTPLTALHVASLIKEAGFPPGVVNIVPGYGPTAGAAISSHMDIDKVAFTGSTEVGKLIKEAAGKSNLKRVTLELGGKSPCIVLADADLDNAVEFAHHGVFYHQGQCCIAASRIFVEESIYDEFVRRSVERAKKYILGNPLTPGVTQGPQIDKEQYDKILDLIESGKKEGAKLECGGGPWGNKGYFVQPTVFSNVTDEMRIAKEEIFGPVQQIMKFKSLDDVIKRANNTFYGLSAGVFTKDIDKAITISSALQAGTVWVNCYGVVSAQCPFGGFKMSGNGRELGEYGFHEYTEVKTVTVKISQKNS
JMJD2E inh – JMJD2E (human) inhibition; Potency, µM (series often up to 57.1 µM), without a hit: at the top dose activity change, negative = inhibition, actives largely listed as inhibitors; actives 1.6% (n = 230,000); JMJD2E catalytic domain, FDH-coupled NADH fluorescence (FDH is formaldehyde dehydrogenase); AID 2147; B2RXH2;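 further: 0% = wells with enzyme and -100% = buffer wells without enzyme; nearly all actives have a fitted effect of over 50% in size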
Target sequence (B2RXH2 1-337 limits assumed): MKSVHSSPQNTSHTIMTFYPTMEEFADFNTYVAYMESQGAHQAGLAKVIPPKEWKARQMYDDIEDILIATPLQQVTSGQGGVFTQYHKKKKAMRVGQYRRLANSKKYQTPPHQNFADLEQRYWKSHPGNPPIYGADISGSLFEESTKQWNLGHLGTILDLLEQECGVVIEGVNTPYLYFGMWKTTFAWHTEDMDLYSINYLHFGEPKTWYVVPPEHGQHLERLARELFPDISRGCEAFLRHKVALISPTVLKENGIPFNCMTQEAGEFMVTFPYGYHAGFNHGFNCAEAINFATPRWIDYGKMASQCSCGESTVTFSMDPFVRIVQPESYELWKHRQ
HPGD inh – blocks human HPGD enzyme activity; purified HPGD, NADH fluorescence kinetic, PGE2 substrate; Potency, µM, for inactives: top-dose activity change, negative = inhibition, actives largely listed as inhibitors; actives 4.3% (n = 150,000); further: on the % scale 0 is the no-effect control and ±100 the full control effect
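NADH formation kinetics: reaction with 30 uM PGE2 and 1 mM NAD+ (final), 20 nM enzyme, Tris-HCl pH 8 with Tween 20, after 15 min compound preincubation at room temperature. Fluorescence change, last versus first of five reads.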
HttQ103 aggreg – reduces HttQ103-GFP aggregates in PC12 cells; actives 1.1% (n = 220,000); PC12 HttQ103-GFP aggregates, Acumen cytometry, 40 h; Potency, µM (series often up to 46.1 µM), without a hit: top-dose activity change, negative = inhibition, most hits filed as inhibitors; active means well fitted curve in the direction sought with a large enough effect; inconclusive means small, poorly fitted or top-dose-only effect, or another doubt; inactive means no such curve, though single readings can be large; an effect the other way counts as inactive or inconclusive; further: on the % scale 0 is the no-effect control and ±100 the full control effect; nearly all actives have a fitted effect of over 60% in size
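Quantitative HTS on tebufenozide-induced (100 nM) PC12 cells stably expressing polyQ103 Huntingtin exon 1–GFP. Reduction of bright GFP aggregates, detected by laser scanning cytometry after lysis, identified actives across the titration.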
Lamin A splicing – LMNA splicing modulation. HeLa LMNA splicing GFP/RFP minigene ratio, 48 h. Potency, µM (doses to about 46.1 µM), inactives show at the highest dose ratio change, negative = inhibition, hits mostly inhibitors. actives 0.01% (n = 200,000). AID 1487; active means well fitted inhibition curve with a large enough effect in the signal ratio, with a control signal flat, not every such curve was filed as active; inconclusive means small, poorly fitted or top-dose-only effect, or effect the other way, or a change in a side signal; the % refers to the signal ratio; further: on the % scale 0 is the no-effect control and ±100 the full control effect
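S3 HeLa cells stably expressing lamin A-EGFP splicing minigene plus DsRed2, 600 cells/well, 48 h compound exposure at 37C. Laser-scanning cytometry; analysed as GFP (500-530 nm)/RFP (575-640 nm) total intensity ratio; 0.5% DMSO vehicle.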
Starred values were filed as active, the others as inactive; ? = inconclusive; . = not tested or not shown; [ ] = remark or other dose. Unless noted, the call rests on the fitted dose curve; in most records, active means well fitted inhibition curve with a large enough effect (not every such curve was filed as active); inconclusive means small, poorly fitted or top-dose-only effect, or another doubt; inactive means no such curve, though single readings can be large or run the other way. Potency means the concentration at half of the fitted maximal effect.

SMILES | HTT ATP protect | ALDH1A1 block | JMJD2E inh | HPGD inh | HttQ103 aggreg | Lamin A splicing
C[C@H](NC(=O)c1ccco1)C(=O)NCCc1ccc(S(N)(=O)=O)cc1 | 3.8%[10 µM] | . | 2.8% | . | 18.5%[9.22 µM] | .
Nc1ccccc1Nc1cc(-c2ccccc2)nn1-c1cccc(Cl)c1 | -6.6%[10 µM] | 6.1% | ? | -7.8% | 5.8% | ?
O=C(c1cc(-c2ccco2)nn1-c1cccc(Cl)c1)N1CCCCC1 | -0.7%[10 µM] | 3.55µM* | ? | 1.58µM* | 31.1% | 1.0%
CCOC(=O)c1ccc(NC(=O)CC2SCCNC2=O)cc1 (stereo not drawn) | 1.4%[0.074 µM] | 12.6µM* | 0.8% | -4.1% | -1.0% | ?
Cc1cc(C(C)(C)C)cc(S(=O)(=O)NCC(=O)O)c1C | -3.8% | 8.91µM* | 6.1% | 0.2% | 8.3% | -5.7%
COc1ccc(NC(=S)NNc2ccc([N+](=O)[O-])cc2S(=O)(=O)Nc2ccc(C)cc2C)cc1 | -26.2%[10 µM] | 3.98µM* | ? | 14.1µM* | ? | ?
COc1ccc(OC)c(NC(=O)CSC2=Nc3ccccc3C3=NC(CC(=O)NCc4ccc5c(c4)OCO5)C(=O)N23)c1 (stereo not drawn) | . | . | . | . | . | -15.8%[46 µM]
Fc1ccc(N2CCN(Cc3nnc(-c4ccccc4)o3)CC2)cc1 | 13.6%[10 µM] | 8.6% | 5.2% | -15.0% | 24.8% | ?
CC(=O)N1CCc2cc(S(=O)(=O)NC(Cc3ccccc3)C(=O)Nc3cc(C)ccn3)ccc21 (stereo not drawn) | -17.3% | 10µM* | -2.9% | -10.9% | 26.9%[9.22 µM] | -1.8%
c1ccc(CN2CCC(Nc3ncnc4sccc34)CC2)cc1 | -33.0% | -9.3% | 1.1% | . | 10µM* | .
CCCCc1ccc(NC(=O)c2cc3c(=O)n4ccccc4nc3n2C)cc1 | . | . | . | . | . | 16.2%[46 µM]
Cc1cc(SCC(=O)N/N=C/c2ccc(O)cc2O)c(C)cc1Br | -25.5% | -7.0% | ? | 20µM* | 7.94µM* | ?
O=C(O)CCSC1=NCCN1 | -4.8%[10 µM] | ? | . | -3.1% | . | .
CCc1ccc2nc3n[nH]c(N)c3cc2c1 | 3.8% | ? | -8.8% | 28.2µM* | 22.7% | ?
CCCOc1ccc(C(=O)NC(=S)NNC(=O)c2c(-c3ccccc3)noc2C)cc1 | 15.1%[10 µM] | . | 11.2µM* | . | -13.2%[9.22 µM] | .
CCc1c(C)nc2ncnn2c1NCCc1ccccc1 | -37.2% | 6.9% | -2.1% | -6.0% | 10µM* | -23.4%
CC(C)NC(=O)c1cc(-c2ccco2)nn1-c1ccc(Cl)cc1 | -6.6% | 28.2µM* | -25.6% | ? | -11.9% | -6.4%
O=C(O)CNC(=S)N(Cc1ccccc1Cl)C1CCCCC1 | 8.4% | -5.2% | -2.4% | . | 2.3% | .
COc1ccc(C(=O)N2CC3(CC(c4cccc([N+](=O)[O-])c4)=NO3)C[C@H]2C(=O)NCC(N)=O)cc1 (stereo partly drawn) | 3.7% | 11.2µM* | 2.3% | ? | -2.7% | 8.0%
O=C(c1ccc(S(=O)(=O)c2ccccc2Cl)c([N+](=O)[O-])c1)N1CCN(Cc2ccccc2)CC1 | 23.4%[10 µM] | 14.1µM* | 5.8% | -12.5% | 8.7%[9.22 µM] | ?
COc1ccc(S(=O)(=O)Nc2cccc(-c3ccc(N4CCCCCC4)nn3)c2)cc1 | . | . | . | . | . | 5.2%[46 µM]
Cc1ccc(SCCC(=O)N2CCCC2)cc1 | -5.2% | ? | 2.0% | 14.1µM* | -20.4% | ?
O=c1c2ccccc2nnn1Cc1nnc(-c2ccccc2Br)o1 | -23.6%[10 µM] | ? | 2.3% | 28.2µM* | -14.6% | -2.0%
Cc1cccc(CNC(=O)c2cnc3c(-c4cccc(C)c4)c(C)nn3c2C)c1 | . | . | . | . | . | -5.9%[46 µM]
O=C(OCC(=O)N1CCc2ccccc21)c1ccc[n+]([O-])c1 | -9.6%[10 µM] | -10.4% | -6.8% | -9.7% | -0.4% | -6.3%
SMILES | HTT ATP protect | ALDH1A1 block | JMJD2E inh | HPGD inh | HttQ103 aggreg | Lamin A splicing
c1cnc(N2CCN(Cc3c[nH]c4ccccc34)CC2)nc1 | -85.9% | -12.8% | -0.6% | -9.2% | 11.2µM* | ?
CNC(=S)N1N=C(c2ccc(Br)cc2)CC1c1ccc(OC)cc1 (stereo not drawn) | 13.9%[10 µM] | 7.08µM* | ? | 35.5µM* | 13.2% | ?
CC(C)C(=O)NC(c1ccccc1)c1cc([N+](=O)[O-])c2cccnc2c1O (stereo not drawn) | -8.1%[10 µM] | -5.8% | ? | -13.0% | 8.91µM* | ?
Oc1ccc(/C=N/Nc2nc(-c3cccnc3)nc3ccccc23)c(O)c1 | 1.2%[10 µM] | . | 22.4µM* | . | -18.7%[9.22 µM] | .
CC(=O)Nc1ccc(OCC(O)CNC2CCCC2)cc1 (stereo not drawn) | -3.6% | 17.8µM* | -27.7% | -9.5% | ? | ?
COc1ccccc1CNC(=O)Cc1csc2nc(-c3ccc(F)cc3)cn12 | . | . | . | . | . | 0.3%[46 µM]
COc1cc(OC)cc(C(=O)NCC(=O)OCC(=O)Nc2ncc(Cl)cc2Cl)c1 | 3.1% | 25.1µM* | -8.4% | . | 31.5% | -0.9%[9.22 µM]
CC(C)C1CC(CCNCc2ccc3c(c2)OCO3)(c2ccccc2)CCO1 (stereo not drawn) | -25.0%[10 µM] | . | 1.1% | . | -19.2%[9.22 µM] | .
O=C1c2oc3ccc(Cl)cc3c(=O)c2C(c2cccnc2)N1Cc1ccco1 (stereo not drawn) | 3.9% | ? | 7.8% | -1.9% | -4.4% | -3.0%
COc1ccc(CNC(=O)c2coc(=O)c3ccccc23)c(OC)c1 | -23.4% | -10.6% | 0.1% | . | -13.7% | ?
CCOc1ccc(S(=O)(=O)N/N=C(\C)Cc2ccc(OC)cc2)cc1 | -21.5% | 2.82µM* | 6.0% | . | 10.4% | -19.5%[46 µM]
Cc1ccc(N2C(=O)[C@@H]3[C@H](C2=O)[C@H]2C=CC=NN2[C@@H]3C(=O)Nc2ccc(Cl)cc2)cc1 | -10.7% | 7.94µM* | -19.9% | 35.5µM* | 21.5% | 8.4%
COc1ccc(S(=O)(=O)NC(CC(=O)NCCc2ccc(OC)c(OC)c2)c2ccco2)cc1 (stereo not drawn) | 1.7%[10 µM] | 12.6µM* | 1.3% | -6.2% | -2.9% | -13.1%
O=C(N/N=C1/C[C@@H](O)[C@@H](O)[C@@H]2[C@@H]3C(=O)N(Cc4ccc5c(c4)OCO5)C(=O)[C@H]3CC[C@@H]12)OCc1ccccc1 | -20.4%[10 µM] | 7.6%[13.5 µM] | . | . | . | .
Cc1c(C(=O)Nc2ccc(C(C)C)cc2)sc2nc3n(c(=O)c12)CCC3 | . | . | . | . | . | -13.1%[46 µM]
COC(=O)c1sccc1NC(=O)CSCC(=O)O | -0.3%[10 µM] | 10.7% | 11.1% | . | -3.7% | 17.8%[46 µM]
CCn1c(SCc2nc3sc(C(=O)O)c(C)c3c(=O)[nH]2)nc2ccccc21 | 13.1% | ? | -3.6% | 15.8µM* | 5.5% | -1.9%
Cc1ccc(-c2noc(CCC(=O)N3CCCC3)n2)cc1 | 6.3% | 0.1% | 1.1% | 25.1µM* | -5.4% | ?
